The target of the first assay is SELL. Briefly: pooled miR-30 sensor sort-seq; sequence = guide strand. Particulars: shRNA.
The sequence TCACTTGACAGGTTGGTTCTGG showed a sensor-assay potency score (higher = more potent) of 0.848. Same read-out and setting: the value for TTGTCTCGGCAGAATCTTCTAG was -0.184; that for TTCTCTTGGATTTCTTGCCTTT was 0.216; that for TTCAGTAAGAGATTTGTTGGTT was 0.629. TTAATCATTGAGAAACTTTTGT: the sensor-assay potency score (higher = more potent) was -0.0417. On the same count and under the same terms, to TTGTATGGCAACTAAATCTGTG belongs -0.502. On the same count and under the same terms, to TTATTGATGATTTCTACACATT belongs -1.76. As to TTGATATAGATCTCCACGCAGT, the sensor-assay potency score (higher = more potent) is -0.218. In turn, TTTGACATATTGGACTAGGATT showed a sensor-assay potency score (higher = more potent) of -1.37.

TAATTGTCTCGGCAGAATCTTC returned a sensor-assay potency score (higher = more potent) of -1.3. Sequence TAAATCTGTGTAATTGTCTCGG displayed a sensor-assay potency score (higher = more potent) of 0.157. Regarding TAGGATTTGACCAGATTCCAGA, the sensor-assay potency score (higher = more potent) was -0.318.

Another assay concerns the target SELO. Described as above. Particulars: shRNA.
The sequence TGTTTGTGAAGTCGGCACCGGT had a sensor-assay potency score (higher = more potent) of -1.02. Turning to TTTCTCTGCACGCTGTCGCTGG, the sensor-assay potency score (higher = more potent) is -0.303.

Regarding AACACGTCGCGCACCACCGTGG, the sensor-assay potency score (higher = more potent) was -0.914. As for TTGTCGGTGTTGAGCACGCCGT, the sensor-assay potency score (higher = more potent) was -1.37.

These data come from the OligoGym collection.
Further: reference of the scale not given here.
